Data taken from PubChem BioAssay (NCATS).
Inconclusive results are not listed. Entries that show only a call come without a potency. Activity calls are given as the source filed them. Calls come from the whole dose curve; as a rule, active = well fitted cell-killing curve with a large enough effect; inconclusive = small, poorly fitted or top-dose-only effect, or effect the other way; inactive = flat fitted curve, though single readings scatter.

Tested on: CAOV3
Experiment: Primary qHTS to identify gynecologic anti-cancer compounds using libraries of approved drugs and bioactive compounds (AID 1345084); note: nearly all actives have a fitted effect of over 55% in size
Details: Gynecologic cancer cell panel viability, ATPlite luminescence, 48 h; series mostly up to 57.5 µM
Description: National Center for Advancing Translational Sciences [NCATS] Assay Overview: Chemotherapeutic drug responses vary from cancer to cancer and from patient to patient. These variations could be caused by a number of factors including patient genomic background, tumor mutations, tumor heterogeneity, and aspects of drug treatment. Chemotherapeutic drug resistance is also a common issue and can lead to ineffective treatment and patient death. Here we have profiled the cell killing effects of thousands of compounds to characterize the responses in three gynecological cancers, identify cancer-selective compounds, and understand the diversity of responses to these compounds from pan-cancer suppressors to single cell line selective compounds. In this assay, we screened a 7,914 compound drug library that included approved drug and bioactive compounds in six ovarian, three cervical, and […] placental cancer cell lines using the ATPlite assay for cell viability. […] The cervical cancer cell lines included HeLa, Ca Ski, and C-33 A. The placental cancer cell lines included JEG-3. HEK 293T cells were used as the control cell line to determine the selectivity index. ATPlite is a luminescence based assay reliant on the conversion of a luciferase substrate to light in the presence of ATP. As a cytotoxic compound will suppress growth and decrease the number of cells, the concentration of ATP will decrease, and less light signal will be detected in the well.
Assay Protocol Summary: 1,000 cells in 4 uL of media were dispensed into white, solid bottom 1536-well plates using a Multidrop Combi (Thermo Scientific). The Assay plates were incubated for 16 hours at 37 C with 5% CO2 in assay plates, followed by the addition of 23 nL of DMSO or drug dissolved in DMSO. Each compound was assayed in five concentrations (0.092, 0.46, 2.3, 11.5, and 57.5 uM), using the automated Wako 1536 Pin Tool workstation and incubated at 37 C with 5% CO2 48 hours. 4 uL of ATPlite, the ATP monitoring reagent, was then added to the each well of the assay plates using the Multidrop Combi reagent dispenser followed by incubation for 15 minutes at room temperature. The resulting luminescence was measured using the ViewLux plate reader.
Potency is the fitted concentration of half-maximal effect.

Structure (SMILES)	Potency	activity change, negative = cytotoxicity
Cc1nc(C)c2c(n1)N(Cc1ccc(-c3ccccc3-c3nn[nH]n3)cc1)C(=O)CC2	inactive	
O=C(NC(NC(=S)Nc1ccc(F)c([N+](=O)[O-])c1)C(Cl)(Cl)Cl)C(c1ccccc1)c1ccccc1 (stereo not given)	inactive	
CN([C@H]1c2cc(OCCCC(F)(F)F)ccc2OC(C)(C)[C@@H]1O)S(C)(=O)=O	inactive	
CCCCn1c(-c2ccccc2)nc(-c2ccccc2)c1CN(Cc1ccc2c(c1)OCO2)Cc1ccc2c(c1)OCO2	inactive	
COCCOCCOc1ccc(C2=N[C@@](C)(C(=O)O)CS2)c(O)c1	inactive	
CCS(=O)(=O)N(Cc1cccnc1)c1cccc(-c2ccc(C#N)cc2)c1	inactive	
CC[C@H](C)[C@H]1O[C@]2(CC[C@@H]1C)C[C@@H]1C[C@@H](C/C=C(\C)[C@@H](O[C@H]3C[C@H](OC)[C@@H](O[C@H]4C[C@H](OC)[C@@H](O)[C@H](C)O4)[C@H](C)O3)[C@@H](C)/C=C/C=C3\CO[C@@H]4[C@H](O)C(C)=C[C@@H](C(=O)O1)[C@]34O)O2	inactive	
COc1ccc(C(=O)N(CCC(C)C)Cc2nc(C)c(C)n2Cc2ccccc2C)c(OC)c1	inactive	
CC(C)n1cnc2c(Nc3cccc(Cl)c3)nc(NCCO)nc21	inactive	
CC(C)(C)c1ccc(-c2nc3ccccc3[nH]2)cc1	0.891 µM (active)	
CC(CCC1(O)OC2CC3C4CC=C5CC(O[C@@H]6O[C@H](CO)[C@@H](O[C@@H]7O[C@H](CO)[C@@H](O)[C@H](O)[C@H]7O)[C@H](O)[C@H]6O[C@@H]6O[C@@H](C)[C@H](O)[C@@H](O)[C@H]6O)CCC5(C)C4CCC3(C)C2C1C)CO[C@@H]1O[C@H](CO)[C@@H](O)[C@H](O)[C@H]1O (stereo not given in full)		-3.93% [at 11.6 µM] (inactive)
C=C1C(=O)O[C@@H]2C[C@@]3(C)CCC[C@H](C)C3=C[C@H]12	inactive	
CNc1ccc([N+](=O)[O-])cc1-n1cnc(-c2ccc(C(F)(F)F)cc2)c1	inactive	
O=C(O)c1ccc(O)c2ncc(N3CCCN(CCc4cccc5ccccc45)CC3)cc12	inactive	
CCCCC(=O)N(Cc1ccc(-c2ccccc2-c2nn[nH]n2)cc1)C(C(=O)O)C(C)C (stereo not given)	inactive	
N#C[C@@H]1C[C@@H]2C[C@@H]2N1C(=O)[C@@H](N)C12CC3CC(CC(O)(C3)C1)C2	inactive	
CCC[C@@H](NC(=O)N1C(=O)C(CC)(CC)[C@@H]1Oc1ccc(C(=O)N2CCN(C)CC2)cc1)c1ccc2c(c1)OCO2	inactive	
Cc1ccc(C2(COC(=O)C(C)C)CO2)c(OC(=O)C(C)C)c1 (stereo not given)	inactive	
Cc1ccc(C(=O)N2CCN(c3ccc([N+](=O)[O-])cc3)CC2)cc1Cl	inactive	
COc1ccc(-c2nc(-c3cc(C(F)(F)F)cc(C(F)(F)F)c3)n(Cc3ccc(C(N)=O)cc3)c2-c2ccc(OC)cc2)cc1	inactive	

Structure (SMILES)	Potency	activity change, negative = cytotoxicity
C=C(C(=O)O)C1CC2=C(C)C(=O)CC2C(C)CC1O (stereo not given)	inactive	
CCOC(=O)c1cccc(CNc2ccc(N(C)C(=O)Nc3ccccc3)cc2)c1	inactive	
COc1cccc(CNC(=O)Nc2nc(-c3ccncc3)cs2)c1	inactive	
COc1cc2ncnc(Oc3cccc(NC(=O)Nc4cc(C(C)(C)C(F)(F)F)on4)c3)c2cc1OC	inactive	
C=C(C)C(=O)OC1[C@@H]2C(=C)C(=O)O[C@@H]2C[C@@H](C)[C@@H]2C=CC(=O)[C@@]12C (stereo not given in full)	inactive	
C=CC(=O)Nc1cc(Nc2nccc(-c3cn(C)c4ccccc34)n2)c(OC)cc1N(C)CCN(C)C	35.5 µM (active)	
CN(C)C(=O)c1cc2cnc(Nc3ccc(N4CCNCC4)cn3)nc2n1C1CCCC1	inactive	
C[C@@H](c1nc(-c2ccc(C#N)cc2)cs1)[C@](O)(Cn1cncn1)c1cc(F)ccc1F	inactive	
O=C(Nc1cccc(C(F)(F)F)c1)c1ccccc1NCc1ccncc1	inactive	
O=C(CC1NCCC[C@H]1O)Cn1cnc2cc(Br)c(Cl)cc2c1=O (stereo not given in full)	inactive	
Oc1ccc(Nc2nc(-c3ccc(Cl)cc3)cs2)cc1	inactive	
COc1ccc2c(c1)C[C@H](C(=O)Nc1ccc(-c3cn[nH]c3)cc1OCCN(C)C)CO2	inactive	
Cn1cc(-c2cnc3ccc4ccc(CS(=O)(=O)NCc5ccccn5)cc4c(=O)c3c2)cn1	inactive	
CC[C@]1(O)C[C@H]2CN(CCC3C(=Nc4ccccc43)[C@@](C(=O)OC)(c3cc4c(cc3OC)N(C)[C@H]3[C@@](O)(C(N)=O)[C@H](O)[C@]5(CC)C=CCN6CC[C@]43[C@@H]65)C2)C1 (stereo not given in full)	inactive	
CN(C)CCCNc1nc(CN2CCN(C(c3ccc(Cl)cc3)c3ccc(Cl)cc3)CC2)nc2ccccc12	inactive	
C[C@H](NC(=O)C(C)(C)Oc1ccc(C(F)(F)F)cn1)[C@@H](Cc1ccc(Cl)cc1)c1cccc(C#N)c1	inactive	
CC(C)[C@@H](C)/C=C/[C@@H](C)[C@H]1CC[C@H]2C3=CC=C4C[C@@H](O)CC[C@]4(C)C3=CC[C@]12C	inactive	
Cc1c(C(=O)NCCCO)cnn1-c1nc(-c2cccc(C(F)(F)F)c2)cs1	inactive	
CCC(=O)c1cc(-c2ccc(Cl)cc2)n(-c2ccc(S(N)(=O)=O)cc2)c1C	inactive	
CC1CCC(n2c3cnccc3c3cnc(Nc4ccc5c(n4)CCN(C(=O)CO)C5)nc32)CC1 (stereo not given)	inactive	
